We go through 36 targets from the supplement of paper PMC10849652.

Of roughly 8,800 targets only a part is listed; those with a hit were picked by preference. About 0.5% of all pairs of compound and target were hits.

UniProt Q13409, sequence (Q13409 whole entry, looked up): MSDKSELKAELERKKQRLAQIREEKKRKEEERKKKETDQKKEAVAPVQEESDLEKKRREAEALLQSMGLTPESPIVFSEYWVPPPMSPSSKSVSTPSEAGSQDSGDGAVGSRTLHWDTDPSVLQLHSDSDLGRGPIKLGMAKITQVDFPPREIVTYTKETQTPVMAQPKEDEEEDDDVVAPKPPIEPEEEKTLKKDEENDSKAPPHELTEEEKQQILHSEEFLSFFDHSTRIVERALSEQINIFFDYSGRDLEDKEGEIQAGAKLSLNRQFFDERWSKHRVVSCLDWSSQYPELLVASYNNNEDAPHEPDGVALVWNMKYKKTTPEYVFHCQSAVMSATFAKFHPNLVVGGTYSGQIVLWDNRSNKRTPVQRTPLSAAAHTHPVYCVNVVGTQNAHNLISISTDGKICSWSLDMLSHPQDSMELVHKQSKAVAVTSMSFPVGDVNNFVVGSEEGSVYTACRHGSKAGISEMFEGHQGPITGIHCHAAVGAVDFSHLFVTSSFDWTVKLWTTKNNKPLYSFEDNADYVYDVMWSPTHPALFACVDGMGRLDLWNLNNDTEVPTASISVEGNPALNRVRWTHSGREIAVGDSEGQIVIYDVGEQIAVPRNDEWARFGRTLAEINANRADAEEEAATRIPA
UniProt Q06547, sequence (Q06547 whole entry, looked up): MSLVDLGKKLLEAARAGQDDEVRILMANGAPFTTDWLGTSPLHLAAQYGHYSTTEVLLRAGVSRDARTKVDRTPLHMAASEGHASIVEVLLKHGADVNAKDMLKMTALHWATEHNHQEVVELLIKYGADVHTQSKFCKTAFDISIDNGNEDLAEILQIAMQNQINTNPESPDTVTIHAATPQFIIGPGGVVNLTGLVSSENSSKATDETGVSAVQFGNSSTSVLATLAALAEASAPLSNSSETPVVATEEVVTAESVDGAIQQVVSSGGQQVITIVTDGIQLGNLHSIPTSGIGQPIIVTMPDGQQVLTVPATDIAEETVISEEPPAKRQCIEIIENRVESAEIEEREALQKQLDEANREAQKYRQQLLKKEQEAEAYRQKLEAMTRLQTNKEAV
UniProt Q9UI10, sequence (Q9UI10 whole entry, looked up): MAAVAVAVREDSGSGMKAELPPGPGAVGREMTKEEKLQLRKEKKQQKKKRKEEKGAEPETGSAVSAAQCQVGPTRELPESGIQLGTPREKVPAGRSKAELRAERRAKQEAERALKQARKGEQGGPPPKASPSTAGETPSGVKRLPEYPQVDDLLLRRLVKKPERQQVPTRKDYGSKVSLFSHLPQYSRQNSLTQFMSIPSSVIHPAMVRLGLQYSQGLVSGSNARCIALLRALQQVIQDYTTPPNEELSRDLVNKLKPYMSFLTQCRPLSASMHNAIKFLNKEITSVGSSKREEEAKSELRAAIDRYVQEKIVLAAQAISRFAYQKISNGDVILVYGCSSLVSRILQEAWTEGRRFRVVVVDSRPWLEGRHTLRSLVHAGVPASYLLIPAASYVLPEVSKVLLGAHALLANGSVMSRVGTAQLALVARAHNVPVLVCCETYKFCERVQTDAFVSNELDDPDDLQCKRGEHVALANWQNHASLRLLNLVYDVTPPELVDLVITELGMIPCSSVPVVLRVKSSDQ
UniProt P0C2W1, sequence (P0C2W1 whole entry, looked up): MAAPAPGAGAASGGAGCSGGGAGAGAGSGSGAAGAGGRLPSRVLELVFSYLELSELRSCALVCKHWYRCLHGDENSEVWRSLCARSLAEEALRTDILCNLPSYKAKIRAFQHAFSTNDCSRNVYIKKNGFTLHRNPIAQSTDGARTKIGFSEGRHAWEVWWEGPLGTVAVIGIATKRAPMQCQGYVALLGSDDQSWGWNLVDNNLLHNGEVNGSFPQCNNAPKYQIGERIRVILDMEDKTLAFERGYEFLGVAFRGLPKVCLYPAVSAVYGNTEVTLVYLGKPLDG
UniProt Q9Y5Q0, sequence (Q9Y5Q0 whole entry, looked up): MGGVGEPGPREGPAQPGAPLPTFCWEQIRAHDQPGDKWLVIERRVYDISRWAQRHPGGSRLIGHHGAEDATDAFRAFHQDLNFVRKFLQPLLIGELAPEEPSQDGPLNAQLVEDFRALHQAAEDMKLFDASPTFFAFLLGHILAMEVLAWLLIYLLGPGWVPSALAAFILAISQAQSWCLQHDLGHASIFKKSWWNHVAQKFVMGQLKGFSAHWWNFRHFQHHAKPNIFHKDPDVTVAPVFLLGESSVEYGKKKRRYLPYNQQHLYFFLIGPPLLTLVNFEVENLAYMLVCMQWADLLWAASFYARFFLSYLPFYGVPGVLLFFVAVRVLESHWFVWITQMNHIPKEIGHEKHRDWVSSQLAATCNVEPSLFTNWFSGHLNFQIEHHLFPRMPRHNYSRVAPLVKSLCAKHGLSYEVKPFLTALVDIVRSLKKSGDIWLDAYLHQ
UniProt Q8IY81, sequence (Q8IY81 whole entry, looked up): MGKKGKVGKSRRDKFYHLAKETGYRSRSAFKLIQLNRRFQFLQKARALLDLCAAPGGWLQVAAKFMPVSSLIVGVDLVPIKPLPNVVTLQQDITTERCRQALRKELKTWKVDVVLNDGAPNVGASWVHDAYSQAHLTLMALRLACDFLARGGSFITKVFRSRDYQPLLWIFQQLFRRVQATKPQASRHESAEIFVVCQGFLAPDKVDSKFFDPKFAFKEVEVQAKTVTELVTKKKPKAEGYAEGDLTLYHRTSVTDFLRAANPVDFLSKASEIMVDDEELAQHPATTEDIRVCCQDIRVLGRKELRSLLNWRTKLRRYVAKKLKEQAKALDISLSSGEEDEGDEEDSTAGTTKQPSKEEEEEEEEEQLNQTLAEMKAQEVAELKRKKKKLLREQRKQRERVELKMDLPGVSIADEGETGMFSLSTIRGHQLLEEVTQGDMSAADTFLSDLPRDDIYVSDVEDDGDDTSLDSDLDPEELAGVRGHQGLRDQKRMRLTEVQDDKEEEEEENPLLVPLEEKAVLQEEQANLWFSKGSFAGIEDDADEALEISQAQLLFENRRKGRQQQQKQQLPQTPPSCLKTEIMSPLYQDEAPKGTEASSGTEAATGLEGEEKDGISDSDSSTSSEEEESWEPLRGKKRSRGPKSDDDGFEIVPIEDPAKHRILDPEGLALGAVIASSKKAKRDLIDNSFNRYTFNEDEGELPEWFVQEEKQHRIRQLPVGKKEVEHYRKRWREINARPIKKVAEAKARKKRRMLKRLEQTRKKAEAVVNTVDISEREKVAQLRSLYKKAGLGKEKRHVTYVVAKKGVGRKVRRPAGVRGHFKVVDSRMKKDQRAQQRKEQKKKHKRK
UniProt O95571, sequence (O95571 whole entry, looked up): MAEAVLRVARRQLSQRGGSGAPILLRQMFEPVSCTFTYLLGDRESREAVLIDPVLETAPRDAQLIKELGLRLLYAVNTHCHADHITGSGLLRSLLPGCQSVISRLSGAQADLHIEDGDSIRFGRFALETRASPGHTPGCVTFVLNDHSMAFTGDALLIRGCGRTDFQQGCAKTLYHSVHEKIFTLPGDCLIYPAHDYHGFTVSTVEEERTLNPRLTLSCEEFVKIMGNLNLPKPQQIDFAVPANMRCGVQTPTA
UniProt Q9NX74, sequence (Q9NX74 whole entry, looked up): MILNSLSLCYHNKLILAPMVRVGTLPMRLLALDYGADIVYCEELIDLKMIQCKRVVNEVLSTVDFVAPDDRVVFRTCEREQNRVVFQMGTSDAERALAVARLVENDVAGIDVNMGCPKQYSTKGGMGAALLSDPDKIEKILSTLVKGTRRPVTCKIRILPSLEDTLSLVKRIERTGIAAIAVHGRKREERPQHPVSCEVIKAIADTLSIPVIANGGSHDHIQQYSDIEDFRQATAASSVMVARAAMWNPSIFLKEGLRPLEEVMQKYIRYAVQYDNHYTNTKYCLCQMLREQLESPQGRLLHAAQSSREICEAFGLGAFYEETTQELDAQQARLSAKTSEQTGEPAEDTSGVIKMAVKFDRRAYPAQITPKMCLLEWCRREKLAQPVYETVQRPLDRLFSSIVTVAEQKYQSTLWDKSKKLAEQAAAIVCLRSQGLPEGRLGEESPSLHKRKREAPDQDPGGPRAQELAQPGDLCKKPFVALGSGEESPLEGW
UniProt P51570, sequence (P51570 whole entry, looked up): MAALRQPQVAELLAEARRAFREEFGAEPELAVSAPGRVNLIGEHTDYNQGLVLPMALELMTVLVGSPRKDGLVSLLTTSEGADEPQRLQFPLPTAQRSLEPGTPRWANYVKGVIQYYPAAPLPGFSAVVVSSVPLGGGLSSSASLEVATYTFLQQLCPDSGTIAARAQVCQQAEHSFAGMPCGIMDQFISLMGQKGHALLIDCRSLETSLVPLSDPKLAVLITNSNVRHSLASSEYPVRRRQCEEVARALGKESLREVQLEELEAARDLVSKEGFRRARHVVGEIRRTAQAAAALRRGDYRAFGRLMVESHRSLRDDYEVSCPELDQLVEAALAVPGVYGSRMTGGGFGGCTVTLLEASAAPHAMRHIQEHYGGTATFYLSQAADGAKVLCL
UniProt P06733, sequence (P06733 whole entry, looked up): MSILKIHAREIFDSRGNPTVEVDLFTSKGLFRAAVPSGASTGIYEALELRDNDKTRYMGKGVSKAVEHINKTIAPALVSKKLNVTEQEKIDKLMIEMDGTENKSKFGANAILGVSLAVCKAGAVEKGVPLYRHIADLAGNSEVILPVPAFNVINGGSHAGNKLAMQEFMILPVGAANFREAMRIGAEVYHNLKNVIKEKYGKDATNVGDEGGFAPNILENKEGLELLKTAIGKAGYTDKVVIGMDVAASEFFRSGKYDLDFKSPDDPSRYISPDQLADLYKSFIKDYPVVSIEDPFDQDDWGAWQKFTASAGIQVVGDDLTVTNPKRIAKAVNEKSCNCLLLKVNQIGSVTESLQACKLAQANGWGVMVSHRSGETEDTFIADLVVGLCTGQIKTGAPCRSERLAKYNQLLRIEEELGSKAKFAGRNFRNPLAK
UniProt O43768, sequence (O43768 whole entry, looked up): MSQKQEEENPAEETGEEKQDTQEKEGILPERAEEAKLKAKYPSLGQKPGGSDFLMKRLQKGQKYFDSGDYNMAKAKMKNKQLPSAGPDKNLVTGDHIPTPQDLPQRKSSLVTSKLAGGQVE

Compound in the test: C/C(=N\NC(=O)C1=CC(=CC=C1)S(=O)(=O)N2CCOCC2)/C3=C(C=CC(=C3)Cl)O
Description: log2 fold change, soluble protein after heating vs DMSO (PISA); higher = thermal stabilisation; K562 lysate, 10 uM; active = over 0.2 and 3.5 SD of the protein, either way, in both replicates (recomputed). In outline:
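K562 pellets were dounce-homogenised in PBS pH 7.4 containing 1 mM MgCl2, and the crude extract, at 1 mg/mL protein, was exposed to 10 μM compound for 30 min. Aliquots were heated for 3 min across 48°C-58°C, pooled, brought to 0.5% NP-40 at 4°C and spun at 21,000xg for 90 min, with the supernatant taken as soluble protein. TMTpro 16plex LC-MS/MS with equalised channel sums quantified that protein. Values are log-two fold changes in thermal stability relative to solvent controls, taken from duplicates.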
Turning to FAU (UniProt E9PR30), the log2 fold change is -1.8 (inactive).
For FTSJ3 (UniProt Q8IY81), the log2 fold change is -0.157 (inactive).
With GALK1 isoform 2 (UniProt P51570) the figure was 0.022 (inactive); with FHOD1 (UniProt Q9Y613), 0.021 (inactive).
With FNTB (UniProt P49356) the figure was -0.038 (inactive).
Next, ETHE1 (UniProt O95571): -0.01 (inactive).
GATAD2A isoform 3 (UniProt Q86YP4): the log2 fold change is -0.124 (inactive).
With DYNC1I2 isoform 2 (UniProt Q13409) the figure was -0.032 (inactive); with EIF3I (UniProt Q13347), 0.033 (inactive).
Next, ENSA isoform 3 (UniProt O43768): 0.032 (inactive); GDPD1 (UniProt Q8N9F7): 0.248 (inactive); EEF1A1, A0A087WVQ9: -0.049 (inactive).
With FAM98A (UniProt Q8NCA5) the figure was -0.026 (inactive); with GEMIN5 (UniProt Q8TEQ6), 0.004 (inactive); with FXR2 (UniProt P51116), 0.026 (inactive).
In the case of ENO1 isoform 2 (UniProt P06733), the log2 fold change was -0.039 (inactive).
Regarding GABPB1 (UniProt Q06547), the log2 fold change was 0.033 (inactive).
GABPB1 isoform 3 (UniProt Q06547): the log2 fold change was -0.042 (inactive).
Consider EIF2B4 (UniProt Q9UI10), for which the log2 fold change is -0.063 (inactive).
For FYN (UniProt P06241), the log2 fold change was 0.02 (inactive).
With DUS2 (UniProt Q9NX74) the figure was 0.007 (inactive); with FBXO45 (UniProt P0C2W1), 0.016 (inactive); with EP400 isoform 5 (UniProt Q96L91), 0.01 (inactive).
With ECI2 (UniProt O75521) the figure was 0.01 (inactive); with FBLL1 (UniProt A6NHQ2), -0.015 (inactive); with FADS3 (UniProt Q9Y5Q0), -0.355 (inactive).
As for FANCD2 isoform 1 (UniProt Q9BXW9), the log2 fold change is 0.002 (inactive).
With DYRK1A (UniProt Q13627) the figure was -0.057 (inactive); with GGA2 (UniProt Q9UJY4), 0.042 (inactive).
On to DYNC1I2 isoform 5 (UniProt Q13409), for which the log2 fold change is 0.001 (inactive).
Next, EXOC1 (UniProt Q9NV70): -0.005 (inactive); FAM83A (UniProt Q86UY5): 0.168 (inactive); DST (UniProt Q03001): -0.035 (inactive).
Next, GCN1 (UniProt Q92616): 0.066 (inactive); FDX2 (UniProt Q6P4F2): 0.063 (inactive); ENO1, A0A2R8YEM5: 0.004 (inactive).
